“And” between values parts separate entries of the source, which are not always exact repeats. Equal entries are not always repeated. Some structures have more than one record in an assay (separate samples or runs), and their calls can disagree. The source made the active and inactive calls. The calls were made as follows: active = hit-call score of the fitted dose curve at least 0.9, where 1 is the maximum; inactive = score below 0.9.
Read-out: Apolipoprotein A-V (APOA5) gene, APOA5 (gene 116519)
Assay: LTEA_HepaRG_APOA5: Life Technologies and Expression Analysis (LTEA) Assay for Apolipoprotein A-V (APOA5) gene using HepaRG (AID 2283474)
Conditions: mRNA level, 48 h; actives raise or lower the signal
Protocol: LTEA_HepaRG is a cell based, multiplexed-readout assay that uses HepaRG, a human liver cell line, with measurements taken at 48 hours after chemical dosing on a 96-well plate.LTEA_HepaRG_APOA5 is one of 102 assay component(s) measured in the LTEA HepaRG cell culture assay. It is a marker of Steatosis.Data from the assay component LTEA_HepaRG_APOA5 was analyzed into 1 endpoint. This assay endpoint, LTEA_HepaRG_APOA5, was analyzed with bidirectional fitting relative to DMSO as the negative control and baseline of activity. Using a type of inducible reporter, measures of mRNA induction for gain or loss-of-signal activity can be used to understand regulation of transcription factor activity. To generalize the intended target to other relatable targets, this assay endpoint is annotated to the apolipoprotein intended target family, where the subfamily is Steatosis.
A total of 1060 chemcials from the ToxCast library were tested in eight-point concentration-response experiments. Cell culture and cytotoxicity assays were conducted at Thermo Fisher Scientific's Custom Services facility (Madison, WI). A single lot of human HepaRG cells (Thermo Fisher Scientific, Frederick, MD) was used for the cell culture experiments. 96-well format collagen type I coated plates of human HepaRG cells were prepared using established methods. Briefly, cryopreserved HepaRG cells were thawed, plated at a density of approximately 100,000 cells/well in HepaRG Thaw, Plate, and General Purpose media (HPRG770, Thermo Fisher Scientific), and incubated for 48 hours. 0.5% DMSO was selected as vehicle control to balance the requisite need of DMSO in HepaRG cultures to maintain differentiation (for example, baseline metabolism, proportions of hepatocytes vs. cholangiocytes), while enabling further hepatic receptor pathway activation (for example, PXR and CAR) in response to chemical exposure. 48 hours after plating, the culture medium was replaced with HepaRG Serum-Free Incudtion Media. Cells were exposed to each test chemical in duplicate and maintained in CO2 incubators for another 48 hours. Chemical plates were thawed to room temperature and 200x concentrations of treatment groups were prepared. 8-point conentration-reponse curves were made with the highest exposure at 100 uM, followed by half-log dilutions, all in 0.5% DMSO. Each test plate contained variouse controls, induction positive controls (1mM phenobarbital), cytotoxicity positive controls ([…] aflatoxin B1), vehicle controls (0.5% DMSO), and total lysis controls (0.5% DMSO). Cell morphology images were taken using an Essen IncuCyte FLR automated microscope, with six 96-well plates imaged in about 24 minutes. Images were captured and exported and JPEG files. Spent culture media was transfered to black-well plates for the LDH assay, and remaining media was sorted at -80 C for later use. Cells were treated with RLT buffer and frozen until shipped for gene expression analysis. Total RNA was isolated from the cell suspension in 75 uL of Buffer RLT (Qiagen, Germantown, MD 20874) by Quintiles/Expression Analysis (Durham, NC) using a custom isolation procedure. Total RNA from each plate well was transferred to a preamplification plate. Fluidigm's 96.96 Dynamic ArrayTM (Fluidigm, Amsterdam, the Netherlands) technology was used for gene expression analyses by quantitative reverse transcription polymerase chain reaction (qRT-PCR, performed by Quintiles/Expression Analysis, Durham, NC)89. Standard TaqManTM Assays (Applied Biosystems/ThermoFisher Scientific, Foster City, CA) were used to assess the expression of 93 genes selected based on their selectivity and sensitivity to important hepatic receptors known to be modulated by environmental chemicals; importance in human hepatocyte functionality; and hepatotoxicity. […]

SMILES | outcome | AC50
COC(=O)c1ccccc1C(=O)OC | inactive | –
CO/C=C(/C(=O)OC)c1ccccc1Oc1cc(Oc2ccccc2C#N)ncn1 | – | 91.8 µM (active) and 78 µM (active) and 74.3 µM (active)
CC(C)(C)c1ccc(CSc2cnn(C(C)(C)C)c(=O)c2Cl)cc1 | – | 12 µM (active)
C#CCOS(=O)OC1CCCCC1Oc1ccc(C(C)(C)C)cc1 (stereo not given) | inactive | –
CCCCC(CC)COC(=O)c1ccccc1C(=O)OCC(CC)CCCC (stereo not given) | inactive | –
CCNc1nc(Cl)nc(NC(C)C)n1 | inactive | –
OC(c1ccc(Cl)cc1)(c1cncnc1)c1ccccc1Cl (stereo not given) | – | 72.9 µM (active)
CC(C)C1(C)N=C(c2nc3ccccc3cc2C(=O)O)NC1=O (stereo not given) | inactive | –
Oc1ccccc1-c1ccccc1 | inactive | –
CON(C)C(=O)Nc1ccc(Cl)c(Cl)c1 | inactive | –
O=C(Nc1ccccc1)Nc1ccnc(Cl)c1 | – | 71.9 µM (active)
CCON=C(CC)C1=C(O)CC(c2c(C)cc(C)cc2C)CC1=O (stereo not given) | inactive | –
C=CCC1=C(C)[C@@H](OC(=O)[C@@H]2[C@@H](C=C(C)C)C2(C)C)CC1=O | inactive | –
Cc1c(F)c(F)c(COC(=O)C2C(/C=C(\Cl)C(F)(F)F)C2(C)C)c(F)c1F (stereo not given) | inactive | –
Cc1cc(Cl)ccc1OCC(=O)O | inactive | –
CCCCNC(=O)OCC#CI | inactive | –
CCCC1COC(Cn2cncn2)(c2ccc(Cl)cc2Cl)O1 (stereo not given) | – | 47.4 µM (active)
COc1cnc(OC)n2nc(NS(=O)(=O)c3c(OCC(F)F)cccc3C(F)(F)F)nc12 | inactive | –
CC(C)Oc1cc(-n2nc(C(C)(C)C)oc2=O)c(Cl)cc1Cl | – | 32.4 µM (active)
C=CCC1=C(C)C(OC(=O)C2C(C=C(C)C)C2(C)C)CC1=O (stereo not given) | inactive | 0.000839 µM (active)

SMILES | outcome | AC50
COP(N)(=O)SC (stereo not given) | inactive | –
N#Cc1cc(Br)c(O)c(Br)c1 | – | 21.2 µM (active)
CN(C)C(=S)SSC(=S)N(C)C | inactive | –
COc1ccc(C(c2ccc(OC)cc2)C(Cl)(Cl)Cl)cc1 | – | 70.9 µM (active)
CCc1nn(C)c(C(=O)NCc2ccc(C(C)(C)C)cc2)c1Cl | – | 0.5 µM (active)
CCNc1nc(Cl)nc(NCC)n1 | inactive | –
CCCN(CCC)c1c([N+](=O)[O-])cc(S(N)(=O)=O)cc1[N+](=O)[O-] | inactive | –
COC(=O)N(OC)c1ccccc1COc1ccn(-c2ccc(Cl)cc2)n1 | – | 3.56 µM (active)
COc1nc(NC(C)C)nc(NC(C)C)n1 | inactive | –
CCOC(=O)CC(SP(=S)(OC)OC)C(=O)OCC (stereo not given) | inactive | –
N#Cc1nn(-c2c(Cl)cc(C(F)(F)F)cc2Cl)c(N)c1S(=O)C(F)(F)F (stereo not given) | – | 54.4 µM (active)
CCOP(=S)(OCC)SCn1c(=O)oc2cc(Cl)ccc21 | inactive | –
O=C(O)c1nc(Cl)ccc1Cl | inactive | –
CCCCOC(=O)c1ccccc1C(=O)OCCCC | inactive | –
CCOc1cc(Oc2ccc(C(F)(F)F)cc2Cl)ccc1[N+](=O)[O-] | – | 30.8 µM (active)
Fc1ccc(Oc2ccnc3cc(Cl)cc(Cl)c23)cc1 | inactive | –
O=C(O)COc1nc(Cl)c(Cl)cc1Cl | inactive | –
CS/C(C)=N/OC(=O)N(C)SN(C)C(=O)O/N=C(\C)SC | inactive | –
CC1COC(Cn2cncn2)(c2ccc(Oc3ccc(Cl)cc3)cc2Cl)O1 (stereo not given) | – | 12.8 µM (active)

— PubChem BioAssay (EPA / NIEHS)
